Assay results from ChEMBL document CHEMBL2218924, “A broad activity screen in support of a chemogenomic map for kinase signalling research and drug discovery” (Biochem J, 2013).

What was measured:
[1] = target: T1, Protein kinase C zeta type (Homo sapiens) (UniProt Q05513); conditions: at 1 µM
T1 sequence (whole entry): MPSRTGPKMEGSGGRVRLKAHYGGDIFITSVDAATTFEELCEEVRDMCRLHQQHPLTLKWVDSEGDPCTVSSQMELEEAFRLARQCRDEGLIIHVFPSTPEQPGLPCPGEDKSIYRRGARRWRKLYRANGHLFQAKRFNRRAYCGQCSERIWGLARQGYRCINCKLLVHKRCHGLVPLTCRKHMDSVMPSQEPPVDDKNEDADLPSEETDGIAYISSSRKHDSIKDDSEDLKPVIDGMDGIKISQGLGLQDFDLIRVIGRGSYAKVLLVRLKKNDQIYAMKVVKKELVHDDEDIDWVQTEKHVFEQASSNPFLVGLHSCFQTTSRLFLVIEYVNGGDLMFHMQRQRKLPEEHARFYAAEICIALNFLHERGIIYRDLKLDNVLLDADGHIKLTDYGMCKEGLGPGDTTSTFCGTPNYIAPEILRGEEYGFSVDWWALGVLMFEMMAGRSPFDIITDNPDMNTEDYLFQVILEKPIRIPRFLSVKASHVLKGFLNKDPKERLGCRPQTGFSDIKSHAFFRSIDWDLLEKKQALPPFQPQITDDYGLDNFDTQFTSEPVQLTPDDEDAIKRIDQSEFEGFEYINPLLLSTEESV

[2] = target: T2, Mitogen-activated protein kinase kinase kinase 5 (Homo sapiens) (UniProt Q99683); conditions: at 10 µM
T2 sequence (whole entry): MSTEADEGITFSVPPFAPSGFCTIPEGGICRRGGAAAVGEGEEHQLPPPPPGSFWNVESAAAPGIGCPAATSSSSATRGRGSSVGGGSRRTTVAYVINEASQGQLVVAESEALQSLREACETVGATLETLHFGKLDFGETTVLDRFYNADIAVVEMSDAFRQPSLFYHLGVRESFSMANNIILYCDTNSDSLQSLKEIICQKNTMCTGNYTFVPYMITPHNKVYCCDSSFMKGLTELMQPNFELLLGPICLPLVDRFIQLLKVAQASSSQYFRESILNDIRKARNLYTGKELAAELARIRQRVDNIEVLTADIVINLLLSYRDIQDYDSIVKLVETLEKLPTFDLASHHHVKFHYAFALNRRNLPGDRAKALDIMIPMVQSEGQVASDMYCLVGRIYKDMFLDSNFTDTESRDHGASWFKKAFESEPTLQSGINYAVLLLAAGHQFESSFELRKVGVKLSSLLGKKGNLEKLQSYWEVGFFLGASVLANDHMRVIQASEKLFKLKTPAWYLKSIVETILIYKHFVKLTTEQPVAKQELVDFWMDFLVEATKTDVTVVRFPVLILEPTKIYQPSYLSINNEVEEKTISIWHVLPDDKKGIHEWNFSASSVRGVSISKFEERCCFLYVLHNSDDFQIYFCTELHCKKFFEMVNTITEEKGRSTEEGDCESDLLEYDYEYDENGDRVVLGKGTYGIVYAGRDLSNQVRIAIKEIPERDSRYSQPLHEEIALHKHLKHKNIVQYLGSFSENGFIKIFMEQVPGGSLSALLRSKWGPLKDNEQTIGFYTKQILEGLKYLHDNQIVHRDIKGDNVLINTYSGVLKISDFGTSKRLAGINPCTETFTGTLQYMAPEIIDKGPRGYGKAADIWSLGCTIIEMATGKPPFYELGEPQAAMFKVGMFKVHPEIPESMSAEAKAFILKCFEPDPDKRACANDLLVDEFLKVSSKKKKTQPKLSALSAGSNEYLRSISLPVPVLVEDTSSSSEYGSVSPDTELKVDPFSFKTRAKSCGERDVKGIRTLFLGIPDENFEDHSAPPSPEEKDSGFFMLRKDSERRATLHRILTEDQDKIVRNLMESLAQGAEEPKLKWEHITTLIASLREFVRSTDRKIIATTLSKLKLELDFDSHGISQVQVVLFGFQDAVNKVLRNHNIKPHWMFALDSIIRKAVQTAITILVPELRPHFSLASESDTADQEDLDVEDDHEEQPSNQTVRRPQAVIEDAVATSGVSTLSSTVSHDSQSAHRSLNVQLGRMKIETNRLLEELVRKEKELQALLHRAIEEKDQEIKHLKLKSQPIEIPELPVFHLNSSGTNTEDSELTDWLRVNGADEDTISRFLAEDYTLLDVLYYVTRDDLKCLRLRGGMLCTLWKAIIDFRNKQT

[3] = target: Tyrosine-protein kinase ABL1 (Homo sapiens) (UniProt P00519); conditions: at 1 µM
Sequence of Tyrosine-protein kinase ABL1 (Homo sapiens) (P00519 whole entry): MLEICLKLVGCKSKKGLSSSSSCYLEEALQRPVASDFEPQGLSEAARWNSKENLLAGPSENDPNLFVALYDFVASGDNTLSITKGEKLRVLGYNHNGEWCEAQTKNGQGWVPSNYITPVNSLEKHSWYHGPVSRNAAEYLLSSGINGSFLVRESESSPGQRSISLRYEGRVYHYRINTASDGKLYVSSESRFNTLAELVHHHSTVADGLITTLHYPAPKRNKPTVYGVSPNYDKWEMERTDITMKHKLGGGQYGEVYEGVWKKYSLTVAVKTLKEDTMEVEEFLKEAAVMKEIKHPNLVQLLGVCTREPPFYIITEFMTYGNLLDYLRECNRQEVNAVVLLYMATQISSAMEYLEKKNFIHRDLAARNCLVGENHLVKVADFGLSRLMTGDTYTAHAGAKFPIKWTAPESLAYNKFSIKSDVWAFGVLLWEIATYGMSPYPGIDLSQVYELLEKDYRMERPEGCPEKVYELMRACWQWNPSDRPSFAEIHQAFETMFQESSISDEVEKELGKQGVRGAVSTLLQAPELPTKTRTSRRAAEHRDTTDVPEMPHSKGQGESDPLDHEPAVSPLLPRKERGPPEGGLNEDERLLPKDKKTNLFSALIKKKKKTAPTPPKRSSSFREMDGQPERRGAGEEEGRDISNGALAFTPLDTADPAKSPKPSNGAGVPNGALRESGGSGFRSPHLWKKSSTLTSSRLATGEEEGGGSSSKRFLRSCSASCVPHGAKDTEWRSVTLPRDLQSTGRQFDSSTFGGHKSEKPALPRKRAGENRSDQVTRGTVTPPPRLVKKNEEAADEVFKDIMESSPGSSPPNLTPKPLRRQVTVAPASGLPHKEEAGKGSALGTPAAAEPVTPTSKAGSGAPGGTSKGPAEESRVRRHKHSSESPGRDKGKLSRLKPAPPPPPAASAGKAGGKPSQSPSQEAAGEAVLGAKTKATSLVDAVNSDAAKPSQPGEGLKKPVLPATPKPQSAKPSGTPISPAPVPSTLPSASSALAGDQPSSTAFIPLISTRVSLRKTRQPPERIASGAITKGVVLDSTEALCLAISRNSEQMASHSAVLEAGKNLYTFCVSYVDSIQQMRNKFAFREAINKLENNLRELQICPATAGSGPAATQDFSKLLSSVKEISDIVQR

[4] = target: Tyrosine-protein kinase ABL1 (Homo sapiens) (UniProt P00519); conditions: at 10 µM
[5] = target: Tyrosine-protein kinase ABL2 (Homo sapiens) (UniProt P42684); conditions: at 1 µM
Sequence of Tyrosine-protein kinase ABL2 (Homo sapiens) (P42684 whole entry): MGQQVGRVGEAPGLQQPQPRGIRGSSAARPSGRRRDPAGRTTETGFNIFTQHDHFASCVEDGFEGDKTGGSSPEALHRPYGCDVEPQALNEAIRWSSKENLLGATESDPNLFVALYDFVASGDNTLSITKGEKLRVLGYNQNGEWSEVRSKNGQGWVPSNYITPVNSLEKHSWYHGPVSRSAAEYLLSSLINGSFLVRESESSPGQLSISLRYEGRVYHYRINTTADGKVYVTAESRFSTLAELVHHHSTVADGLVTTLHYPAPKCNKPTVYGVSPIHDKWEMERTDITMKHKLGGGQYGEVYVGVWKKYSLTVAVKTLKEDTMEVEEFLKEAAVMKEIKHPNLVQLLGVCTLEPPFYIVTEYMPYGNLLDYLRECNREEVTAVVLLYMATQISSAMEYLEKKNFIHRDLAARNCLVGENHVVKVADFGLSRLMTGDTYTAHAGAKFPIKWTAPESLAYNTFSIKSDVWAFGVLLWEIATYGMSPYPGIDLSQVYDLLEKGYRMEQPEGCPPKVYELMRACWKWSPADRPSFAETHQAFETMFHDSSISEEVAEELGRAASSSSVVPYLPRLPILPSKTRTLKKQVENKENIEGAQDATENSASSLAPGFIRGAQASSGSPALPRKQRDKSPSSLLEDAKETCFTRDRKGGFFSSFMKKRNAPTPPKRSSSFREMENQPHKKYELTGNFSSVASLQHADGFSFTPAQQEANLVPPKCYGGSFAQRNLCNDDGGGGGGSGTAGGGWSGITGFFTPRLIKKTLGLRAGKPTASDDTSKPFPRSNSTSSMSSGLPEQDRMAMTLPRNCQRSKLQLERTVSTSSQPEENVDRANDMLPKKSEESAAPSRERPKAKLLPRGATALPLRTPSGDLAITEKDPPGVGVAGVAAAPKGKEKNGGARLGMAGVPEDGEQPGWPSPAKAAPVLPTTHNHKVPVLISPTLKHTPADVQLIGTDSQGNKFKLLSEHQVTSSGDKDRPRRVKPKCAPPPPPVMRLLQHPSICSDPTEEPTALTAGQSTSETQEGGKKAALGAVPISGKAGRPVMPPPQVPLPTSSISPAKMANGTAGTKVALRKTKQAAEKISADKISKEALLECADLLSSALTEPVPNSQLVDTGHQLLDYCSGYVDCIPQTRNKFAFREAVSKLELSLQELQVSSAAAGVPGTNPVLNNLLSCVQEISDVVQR

[6] = target: Tyrosine-protein kinase ABL2 (Homo sapiens) (UniProt P42684); conditions: at 10 µM
[7] = target: T3, Aurora kinase A (Homo sapiens) (UniProt O14965); conditions: at 1 µM
T3 sequence (whole entry): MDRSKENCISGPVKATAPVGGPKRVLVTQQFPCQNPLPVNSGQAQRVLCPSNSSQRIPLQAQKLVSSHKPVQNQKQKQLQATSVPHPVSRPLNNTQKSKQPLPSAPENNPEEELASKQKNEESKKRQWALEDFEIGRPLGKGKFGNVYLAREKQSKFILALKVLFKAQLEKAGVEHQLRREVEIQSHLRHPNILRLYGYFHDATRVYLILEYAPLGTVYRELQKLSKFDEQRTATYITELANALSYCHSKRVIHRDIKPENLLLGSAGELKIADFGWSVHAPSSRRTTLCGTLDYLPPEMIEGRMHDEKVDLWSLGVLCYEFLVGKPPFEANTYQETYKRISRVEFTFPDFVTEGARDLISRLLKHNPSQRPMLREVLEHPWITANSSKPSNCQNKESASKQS

[8] = target: T3, Aurora kinase A (Homo sapiens); conditions: at 10 µM
[9] = target: Aurora kinase B (Homo sapiens) (UniProt Q96GD4); conditions: at 1 µM
Sequence of Aurora kinase B (Homo sapiens) (Q96GD4 whole entry): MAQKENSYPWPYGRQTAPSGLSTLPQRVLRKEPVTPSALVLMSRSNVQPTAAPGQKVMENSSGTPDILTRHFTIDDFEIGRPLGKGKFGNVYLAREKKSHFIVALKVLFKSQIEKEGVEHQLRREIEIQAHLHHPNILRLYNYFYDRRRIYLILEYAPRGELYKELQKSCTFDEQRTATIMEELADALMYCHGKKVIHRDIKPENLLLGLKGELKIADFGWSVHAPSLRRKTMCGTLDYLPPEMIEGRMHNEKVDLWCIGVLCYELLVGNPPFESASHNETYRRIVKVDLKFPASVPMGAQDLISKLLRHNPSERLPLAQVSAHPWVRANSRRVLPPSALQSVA

[10] = target: Aurora kinase B (Homo sapiens) (UniProt Q96GD4); conditions: at 10 µM

Row | Structure (SMILES) | residual activity [1] | residual activity [2] | residual activity [3] | residual activity [4] | residual activity [5] | residual activity [6] | residual activity [7] | residual activity [8] | residual activity [9] | residual activity [10]
1 | CCN(CC)CCCCN1c2ccccc2Oc2ccc(Cl)cc21 | 114% (inactive) | 114% | 124% | 102% | 140% | 122% | 97% | 140% | 141% | 103%
2 | O=C(O)c1ccc2c3c1cccc3c(=O)n1c3ccccc3nc21 | 112% (inactive) | 72% | 101% | 80% | 91% | 74% | 72% | 16% | 64% | 18%
3 | Oc1n[nH]c2nnc(-c3c(-c4ccccc4)nn4ccccc34)cc12 | 107% (inactive) | 105% | 81% |  | 95% | 64% | 104% | 93% | 5% | 2%
4 | NC(=O)c1ccc2[nH]c(-c3ccc(Oc4ccc(Cl)cc4)cc3)nc2c1 | 99% (inactive) | 61% | 106% | 130% | 128% | 95% | 88% | 86% | 68% | 34%
5 | O=C1Nc2cc(Br)ccc2/C1=C1/Nc2ccccc2/C1=N\O | 103% (inactive) | 86% |  | 6% | 16% | 2% | 31% | 25% | 3% | -1%
6 | O=C(Nc1cccc(Nc2nccc(Nc3cccc(C(F)(F)F)c3)n2)c1)C1CC1 | 98% (inactive) | 90% | 68% | 76% | 46% | 44% |  |  | 1% | 2%
7 | c1ccc2c(-c3ccncc3)c[nH]c2c1 | 94% (inactive) | 77% | 98% | 100% | 110% | 72% | 99% | 76% | 92% | 70%
8 | Cc1cncc2cccc(S(=O)(=O)N3CCCN(C(=O)CN)C[C@H]3C)c12 | 88% (inactive) | 87% | 88% |  |  | 92% | 64% | 36% | 6% | 3%
9 | COc1cc2ncnc(Nc3ccc(Oc4ccccc4)cc3)c2cc1OC | 108% (inactive) | 73% | 61% | 75% | 82% | 93% | 52% | 30% | 28% | 9%
10 | CC(=O)c1ccc(N2CCOCC2)cc1O | 107% (inactive) | 95% |  |  | 110% | 102% | 109% | 100% | 100% | 95%
11 | CCOc1cc2ncnc(Nc3cccc(Br)c3)c2cc1OCC | 104% (inactive) | 115% | 48% | 5% | 36% | 4% | 55% | 46% | 56% | 7%
12 | N#C/C(=C(\N)Sc1ccc(N)cc1)c1ccccc1C(F)(F)F | 105% (inactive) | 103% | 94% | 87% | 88% | 82% | 75% | 70% | 26% | 15%
13 | O=[N+]([O-])c1ccc(-c2nc(-c3ccc(F)cc3)c(-c3ccncc3)[nH]2)cc1 | 113% (inactive) | 100% | 95% | 95% | 82% | 46% | 103% | 109% | 114% | 90%
14 | Oc1c2ccccc2c2c3c(cccc13)N=N2 | 110% (inactive) | 5% | 83% | 56% | 87% | 72% | 19% | 2% | 1% | 0%
15 | COc1cc2ncnc(Nc3ccc(NC(=O)c4ccccc4)cc3)c2cc1OC | 110% (inactive) | 100% | 101% | 81% |  | 93% | 18% | 12% | 2% | 0%
16 | O=C1NC(=O)/C(=C/c2ccc3c(c2)OC(F)(F)O3)S1 | 97% (inactive) | 97% | 103% | 79% | 94% | 98% | 90% | 57% | 74% | 64%
17 | Nc1cccc(-c2cc3c(Oc4cccc(O)c4)ncnc3[nH]2)c1 |  | 95% | -6% | -5% | -3% | -2% | 28% | 1% | 9% | 0%
18 | Cc1ccc(NC2=CC(=O)c3sc(C)nc3C2=O)cc1 | 100% (inactive) | 116% | 99% | 82% | 122% | 91% | 116% | 96% | 104% | 68%
